Here are results for 96 compounds from PubChem BioAssay AID1021 (Emory University Molecular Libraries Screening Center, 2008).

Several values for one entry are separate records, joined by “and”; a condition that tells them apart may be missing. Equal values may be shown once. In all, about 220,000 compounds went through this assay and about 2,100 (0.95%) were called active.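 Rule for the calls: active = compounds that cut the binding signal by more than half at the single screening dose; inactive = the rest.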 Many of the other results were omitted from the sample, so actives are more common in it than they were. Some compounds were tested as several samples or in several runs, with calls that do not always agree.

Chain of Induced myeloid leukemia cell differentiation protein Mcl-1 (Homo sapiens) (Q07820 whole entry, looked up): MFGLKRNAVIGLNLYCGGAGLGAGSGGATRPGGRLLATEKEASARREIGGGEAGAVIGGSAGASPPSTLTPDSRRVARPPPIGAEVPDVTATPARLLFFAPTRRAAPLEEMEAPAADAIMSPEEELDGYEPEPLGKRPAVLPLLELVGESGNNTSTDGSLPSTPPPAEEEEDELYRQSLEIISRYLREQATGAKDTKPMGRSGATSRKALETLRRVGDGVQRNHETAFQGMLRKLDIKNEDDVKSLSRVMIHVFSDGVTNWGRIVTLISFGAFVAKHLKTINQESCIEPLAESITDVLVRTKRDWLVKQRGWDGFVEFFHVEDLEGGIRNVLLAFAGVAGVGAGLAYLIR

This experiment addresses Induced myeloid leukemia cell differentiation protein Mcl-1 (Homo sapiens) (UniProt Q07820). Description: Mcl-1/Bid binding inhibitors, primary screen, biochemical, TR-FRET, 1536-well (AID 1021).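 Note: His-tagged Mcl-1 with europium anti-His antibody binding Bid BH3 peptide; 0% = Mcl-1 plus peptide wells and 100% = peptide-only wells.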 The settings on record: TR-FRET Mcl-1/Bid-Dy647 peptide binding, at 21.7 µM, stronger effect = higher value. (In general: In TR-FRET formats the signal depends on donor and acceptor labels being close together.)
What is called inhibition is the change of the read-out against control, counted positive when it falls. In the case of `O=C(CN1CCCCCC1)NCCN1C(=O)S/C(=C\c2ccccc2Cl)C1=O`, the inhibition was -7.27% (inactive).
Under `Cc1ccc2[nH]c3c(=O)n(Cc4ccccn4)cnc3c2c1` stands 14.7% (inactive); under `CCOc1ccc(N=C2NC(=O)S/C2=C\c2ccc(O)cc2)cc1`, 85.2% (active); under `NC1=NC[C@@H](Cc2ccc(O)cc2)N1CC1CCCCC1`, -44.1% (inactive).
On to `Cc1nn(-c2ccccc2)c2c1C(c1ccc(F)cc1)C(C#N)=C(N)O2` (stereo unspecified), for which the inhibition was -9.94% (inactive).
Turning to `O=C(O)CCn1cc(/C=C/C(=O)c2ccc(Cl)cc2)c(-c2cccc(Br)c2)n1`, the inhibition was 69.2% (active).
`CCc1ccccc1N1CN(Cc2ccco2)CNC1=S`: the inhibition was -26.9% (inactive).
Turning to `COc1cc(/C=N/Nc2nc3ccccc3s2)ccc1O`, the inhibition was -5.09% (inactive).
`CCCCCCCCCCCCC(NC(C)=O)(C(=O)OCC)C(=O)OCC`: the inhibition was 1.76% (inactive).
In the case of `CCc1cc2c(N3CCN(c4nnc(CC)s4)CC3)ncnc2s1`, the inhibition was 56.7% (active).
Turning to `Cc1ccc(C(=O)OC2=CC(=O)CC(C)(C)C2)cc1`, the inhibition is 89.4% (active).
In the case of `CSc1nc(C)cc(SC(C(C)=O)C(=O)Nc2ccccc2)n1` (stereo unspecified), the inhibition was -18.3% (inactive).
On to `COc1ccc(CCNC(=O)COC(=O)C2CCCCC2)cc1`, for which the inhibition is -25.9% (inactive).
With `Cc1ccccc1-c1nnc(SCC(=O)NCc2ccc3c(c2)OCO3)n1C`, the inhibition is -9.98% (inactive).
Consider `Cc1ccccc1CN(c1ccc(C(=O)NCC2CCCO2)cc1)S(C)(=O)=O` (stereo unspecified), for which the inhibition is -0.03% (inactive).
The figure for `COC(=O)N(NC(=O)C(O)(C(C)C)C(C)C)c1ccccc1` is -9.27% (inactive); for `Cc1nccc(-c2ccc(-n3c(C)ccc3C)cc2)n1` it is 6.3% (inactive); for `COC(=O)N/N=C/c1ccc(-c2ccc(Cl)c(Cl)c2)o1` it is 15.5% (inactive).
Under `FC(F)(F)c1cccc(N/N=C/c2ccccc2)c1` stands 93.7% (active).
Under `O=C(O)CC12CC3CC(C1)CC(n1ncc(NCc4ccc(F)cc4)c(Cl)c1=O)(C3)C2` stands -0.52% (inactive).
Consider `COC(=O)c1c(C(=O)OC)c2n(c1C)CCS2`, for which the inhibition was -18.6% (inactive).
For `c1ccc(CSc2nnc(-c3ccco3)c(-c3ccco3)n2)cc1`, the inhibition is 91.7% (active).
On to `CCC(C)(C)NC(=O)C1c2ccccc2Oc2ccccc21`, for which the inhibition is -5.83% (inactive).
For the compound `O=C(Cn1c[n+](CC(=O)c2ccc([N+](=O)[O-])cc2)cn1)c1ccc([N+](=O)[O-])cc1`, the inhibition was -21.7% (inactive) and -16.6% (inactive).
Consider `CC(C)C[C@H](CO)Nc1nc(N(C)c2cccc(Cl)c2)c2ncn(C(C)C)c2n1`, for which the inhibition is -56.4% (inactive).
With `O=c1cc(CCl)nc2scc(-c3ccccc3)n12`, the inhibition was -18.4% (inactive).
The figure for `COc1ccc(C(=O)Nc2cccnc2)cc1C(=O)Nc1cccnc1` is 14.7% (inactive).
In the case of `COc1ccc(C(=O)C2CCCN(Cc3ccc4nonc4c3)C2)c(C)c1` (stereo unspecified), the inhibition was -14.3% (inactive).
In the case of `Cn1c(=O)n(C)c2cc(C(=O)Nc3ccc4c(c3)OCO4)ccc21`, the inhibition is -32.5% (inactive).
`CCOc1cc2c(cc1OCC)C(C(=O)O)C(c1ccc(OC)c(O)c1)N(C)C2=O` (stereo unspecified): the inhibition is -21.7% (inactive).
Under `O=C(COC(=O)Cn1cnc2ccccc21)Nc1cccc2c1C(=O)c1ccccc1C2=O` stands 52.5% (active).
For `COc1cc(CNC2CCCCC2)c(Br)cc1OC1CCCC1`, the inhibition was -29.9% (inactive).
With `O=c1c2ccccc2nc(CSc2nnnn2-c2ccccc2)n1-c1ccccc1`, the inhibition was 67% (active).
For the compound `O=C(COC(=O)Cn1cnc2ccccc2c1=O)NCc1ccccc1Cl`, the inhibition is 8.62% (inactive).
`COc1ccc(Cl)cc1C(=O)NCc1cn(C)nc1C`: the inhibition was -17.2% (inactive).
As to `CCS(=O)(=O)c1ccc2c(c1)N(S(=O)(=O)c1ccccc1)CC(C(=O)O)O2` (stereo unspecified), the inhibition is 52.3% (active).
`CNC(=S)N1CCN(c2ccccn2)CC1`: the inhibition was -63.9% (inactive).
As to `Oc1ccc(-c2nncn2-c2ccccc2)cc1`, the inhibition is -19.8% (inactive).
As for `CCOC(=O)N/N=C1\CC(C)S(=O)(=O)c2ccc(Cl)cc21` (stereo unspecified), the inhibition is -6.47% (inactive).
The figure for `COc1ccccc1C(=O)Nc1ccc(OCc2nnc3c4ccccc4c(C)nn23)cc1` is 59.8% (active); for `O=C(CN1CCOCC1)N/N=C/c1ccc(-c2ccc(Br)cc2)o1` it is -11.9% (inactive); for `CNC1(c2nnnn2-c2c(C)cccc2C)CCOC(C)(C)C1` (stereo unspecified) it is -15.5% (inactive).
As for `O=C(COC(=O)c1cccc(Br)c1)Nc1cccc2c1C(=O)c1ccccc1C2=O`, the inhibition is 8.65% (inactive).
On to `COCCCNc1nc2c(-c3cccc(C(F)(F)F)c3)nnn2c2ccccc12`, for which the inhibition is -13.1% (inactive).
Regarding `CCNC(=O)NC(=O)C(C)OC(=O)C1CCN(S(=O)(=O)c2ccccc2F)CC1` (stereo unspecified), the inhibition was -21.6% (inactive).
Regarding `Cc1c(/C=N\NC(=O)c2cc3ccccc3o2)c2ccccc2n1C`, the inhibition was -24.8% (inactive).
Under `CS(=O)(=O)N(CC(=O)NC1CCCC1)Cc1ccc(F)cc1` stands -0.58% (inactive); under `O=C(O)CC1(CC(=O)Nc2cccc(C(F)(F)F)c2)CCCC1`, -7.96% (inactive).
With `COc1cc(S(=O)(=O)N(Cc2cccs2)C2CC2)ccc1-n1cnnn1`, the inhibition was 1.4% (inactive).
Under `Cc1cccn2c(CN(C)C3CCCc4ccccc43)c(C(=O)N3CCOCC3)nc12` (stereo unspecified) stands 54.6% (active); under `O=c1c2ccccc2nnn1CSc1nnnn1-c1ccccc1`, -28.6% (inactive).
Consider `O=C(N/N=C/c1ccc([N+](=O)[O-])o1)c1cccc(S(=O)(=O)N2CCOCC2)c1`, for which the inhibition is -61.1% (inactive).
On to `O=C(Nc1ccc2c(c1)C(=O)OC2)Nc1cccc2ccccc12`, for which the inhibition was -19.5% (inactive).
With `COc1cccc(NC(=O)C2c3cc(OC)c(OC)cc3C(=O)N(C)C2c2cccnc2)c1` (stereo unspecified), the inhibition was 84.2% (active).
With `Cc1cccc(C2C3=C(CCCC3=O)N=C3c4ccccc4C(=O)C32)c1` (stereo unspecified), the inhibition is -45% (inactive).
In the case of `CN(C)CCCO/N=C(\c1ccccc1)c1ccncc1`, the inhibition was 54.2% (active).
In the case of `O=C(NCCc1ccccn1)c1cccnc1Oc1ccc(Cl)cc1`, the inhibition was -2.11% (inactive).
The figure for `CN(C)c1ccc(Nc2c3c4c(cccc4n(C)c2=O)C(=O)c2ccccc2-3)cc1` is 59.4% (active); for `COc1ccc(/C=C/CN2CCN(Cc3ccc(C)cc3)C(CCO)C2)cc1` (stereo unspecified) it is -9.23% (inactive).
With `O=c1[nH]c2cccnc2n1-c1ccc([N+](=O)[O-])cc1`, the inhibition is -13.5% (inactive).
`CN1C2CCC1/C(=C\c1ccccc1Cl)C(=O)/C2=C\c1ccccc1Cl`: the inhibition was 7.72% (inactive).
Under `COc1cc(C(=S)N2CCOCC2)ccc1O` stands -30.2% (inactive); under `O=S(=O)(c1cccc(-c2nnc3n2CCCCC3)c1)N1CCOCC1`, -26.9% (inactive).
Under `COc1ccc(CCN(C)C(=O)C2CCCN(Cc3ccc(OC)c(OC)c3)C2)cc1OC` (stereo unspecified) stands -22.7% (inactive) and 54.1% (active); under `CCN(CC)CCCN=C(N)N`, -18.1% (inactive).
In the case of `COc1ccccc1C1CCN(c2ccc([N+](=O)[O-])cn2)CC1`, the inhibition is -13.5% (inactive).
For `COc1ccc2nc(Nc3nc4ccc(NC(C)=O)cc4s3)sc2c1`, the inhibition is 72.8% (active).
With `CCN(CC)S(=O)(=O)c1ccc(N2CCCC2)c(NS(=O)(=O)c2cccs2)c1`, the inhibition is -28.4% (inactive).
Consider `Cc1c(C(=O)Nc2ccccc2)sc2nc3n(c(=O)c12)CCCCC3`, for which the inhibition was -9.14% (inactive).
On to `Brc1ccc(CSc2ccc(-c3ccco3)nn2)cc1`, for which the inhibition was -15.8% (inactive).
Consider `CCOC(=O)Nc1ccc(NC(=O)OCC)cc1`, for which the inhibition was -26.4% (inactive).
On to `O=C(N/N=C/c1ccc(Br)o1)c1cncc(Br)c1`, for which the inhibition is -13.1% (inactive).
Take `CC(=O)Nc1cccc(/C(C)=N/NC(=O)c2ccccc2Cl)c1`: the inhibition is -9.47% (inactive).
In the case of `COc1ccccc1-n1cn[nH]c1=S`, the inhibition is -143% (inactive).
In the case of `CCOc1cc(C(=O)OCC(=O)Nc2cccc(C)c2)ccc1OCC(=O)N1CCOCC1`, the inhibition was -54% (inactive).
Consider `Nc1nnnn1CC(=O)N/N=C/c1ccc(-c2cccc(Cl)c2)o1`, for which the inhibition is -8.79% (inactive).
Turning to `Cc1ccc(-c2cc(C(=O)NN)n[nH]2)o1`, the inhibition is -33.4% (inactive).
The figure for `CS(=O)(=O)c1ccc2nc(NC(=O)CN3CCCCCC3)sc2c1` is 55.1% (active).
Turning to `CCNC(=S)N1CCN(c2ncccn2)CC1`, the inhibition is -29.3% (inactive).
With `CCOC(=O)c1c(NC(=S)NC)sc2c1CCCC2`, the inhibition is -22.5% (inactive).
For the compound `CCOC(=O)c1cn(CC)c2cc(F)c(F)cc2c1=O`, the inhibition is -8.08% (inactive).
In the case of `COc1cccc(/C=N\NC(=O)C2=NNC(=O)C2C)c1O` (stereo unspecified), the inhibition was -128% (inactive).
Under `COCCN(CCOC)c1nc(N)c2c(N)nc3c(c2c1C#N)CC(=O)N3Cc1ccc(Cl)cc1` stands 54.2% (active).
Under `CCC(=O)Nc1cccc(C2=NOC3(C2)C[C@@H](C(N)=O)N(C(=O)c2cc([N+](=O)[O-])cc([N+](=O)[O-])c2C)C3)c1` (stereo partly specified) stands -35.2% (inactive); under `CN(Cc1ccccn1)Cc1nc(-c2ccc(Cl)cc2)no1`, 3.34% (inactive).
As to `CCn1c(SCC(=O)NCc2ccco2)nnc1-c1ccc(N)cc1`, the inhibition was 75.2% (active).
As for `CC1(C)CC(=O)C=C(Nc2ccccc2)C1`, the inhibition is -54% (inactive).
As for `Nc1c(Cl)cc(S(N)(=O)=O)cc1S(N)(=O)=O`, the inhibition was -8.81% (inactive).
`Cc1ccc(NNC(=O)C2CCC2)cc1C`: the inhibition was -13% (inactive).
Regarding `COc1cc(/C=N/NC(=O)CCc2n[nH]c(=O)[nH]c2=O)ccc1O`, the inhibition is -25.6% (inactive).
With `C=CCn1c(COc2ccccc2)nnc1SCC(=O)NCC(=O)OCC`, the inhibition was -8.17% (inactive).
`CCc1cc2cc(OC)ccc2nc1SCC(=O)Nc1cc(OC)c(OC)cc1C(=O)O`: the inhibition was -3.27% (inactive).
`CCOC(=O)N1CCN(Cc2nc(Cc3cccc(C(F)(F)F)c3)no2)CC1`: the inhibition is -53% (inactive).
For the compound `Cn1nccc1NC(=O)Nc1ccc(OC(F)(F)F)cc1`, the inhibition was -8.69% (inactive).
The figure for `COc1ccccc1C1C(C#N)=C(N)Oc2c1c(-c1ccccc1)nn2-c1ccccc1` (stereo unspecified) is 97.3% (active).
For `CCOc1ccc(N=C2SC(C(=O)O)CC(=O)N2C)cc1` (stereo unspecified), the inhibition is 3.39% (inactive).
